Bioassay records from PubChem BioAssay.
MRP reversal – reversal of MRP1-mediated doxorubicin resistance, primary screen, H69AR cells, doxorubicin co-treatment | H69AR cells + 2 uM doxorubicin, CellTiter-Glo, 72 h | differential viability (reversal), % at 10 µM | hit rate 0.04% among 85,000 | AID 602, 2007;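 active means viability drop by adding the cancer drug above about 55%, with treated viability meeting a 40% cutoff, limit read from the data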;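 further: viability without doxorubicin minus viability with 2 µM doxorubicin for each compound; larger differential means the compound sensitizes cells more to doxorubicin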
hDAT+cocaine – changed hDAT dopamine uptake under cocaine IC80, either direction, primary screen, cocaine antagonist project, cell-based, LLC-PK1 hDAT, [14C]-dopamine uptake, MLSMR; Sodium-dependent dopamine transporter (Homo sapiens), Q01959; LLC-PK1 hDAT cells, [14C]-dopamine uptake with cocaine IC80; actives deviate in either direction; B-score at 10 µM; hit rate 1.3% among 110,000; AID 449768, 2010;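 active means Z score or B-score, a plate-position-corrected score, falls beyond the plate's 99.7% confidence bounds, in either direction; inactive means both scores lie inside the 99.7% bounds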;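 further: scored against the spread of the other compound wells on the same plate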
Target sequence (Q01959 whole entry, looked up): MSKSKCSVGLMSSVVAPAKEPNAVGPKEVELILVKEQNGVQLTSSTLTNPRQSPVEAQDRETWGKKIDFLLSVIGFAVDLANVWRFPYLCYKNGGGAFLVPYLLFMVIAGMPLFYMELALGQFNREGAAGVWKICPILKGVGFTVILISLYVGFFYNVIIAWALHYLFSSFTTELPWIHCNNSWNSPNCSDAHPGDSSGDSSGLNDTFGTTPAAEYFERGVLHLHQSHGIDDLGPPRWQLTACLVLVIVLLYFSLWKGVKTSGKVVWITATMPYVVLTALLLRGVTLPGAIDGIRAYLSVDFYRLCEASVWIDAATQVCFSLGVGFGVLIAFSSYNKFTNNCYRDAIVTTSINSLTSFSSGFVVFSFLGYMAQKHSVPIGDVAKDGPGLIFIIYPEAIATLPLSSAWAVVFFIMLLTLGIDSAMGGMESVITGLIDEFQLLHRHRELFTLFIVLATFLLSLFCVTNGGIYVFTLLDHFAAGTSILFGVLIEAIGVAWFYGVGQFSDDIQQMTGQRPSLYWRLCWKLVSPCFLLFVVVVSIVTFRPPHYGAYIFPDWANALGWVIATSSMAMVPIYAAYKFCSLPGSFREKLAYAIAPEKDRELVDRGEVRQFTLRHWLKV
MRP-1 activ – H69AR viability gain despite doxorubicin, primary screen, MRP-1 activator project, H69AR cells, CellTiter-Glo. viability rescue. viability increase, % at 10 µM. hit rate 0.61% among 140,000;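 active means viability gain under doxorubicin at or above a set limit, the compound median plus 3 SD, cut at about 4.7% in these data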;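 further: MRP-1 overexpressing cells given doxorubicin 25 µM after compound pretreatment; 18-22 h compound pretreatment then 72 h with doxorubicin before readout; 0% = doxorubicin-only wells and 100% = vehicle-treated cells without doxorubicin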
Active calls of the source: *; . = not tested or not shown. Only some compounds are listed: those with a hit (about 1.5% of all), similar ones and a draw of the others.

SMILES	MRP reversal	hDAT+cocaine	MRP-1 activ
CCCCCCCCCCCC(=O)c1c(O)cccc1O	.	1.2	.
O=C(CCCCCCN1C(=O)c2ccccc2C1=O)N1CCC(c2ccccc2)C1 (centres undefined)	-12	3.4*	1
Cc1cc(C)cc(-n2c(C)cc(/C=C3\C(=N)N4N=C(CC(C)C)SC4=NC3=O)c2C)c1	.	.	4.7*
CCN(CC(=O)NC(C)C)C(=O)c1ccc(Cl)cc1	.	.	6.0*
Cc1ccc(Oc2ccc(Cl)cc2NC(=O)c2ccc(F)cc2F)cc1	.	.	-3
CCOC(=O)c1c(-c2ccc(C)o2)csc1NC(=O)CN1CCOCC1	10	-0.21	-1
CCOc1ccc(NC(=O)CN2C(=O)C3CC=CCC3C2=O)cc1 (centres undefined)	7	0.95	-1
CCc1nnc(NC(=O)CCC(=O)N2CCN(CCOc3ccc(C)cc3)CC2)s1	8	-0.72	5.6*
COCCNC(=O)c1ccc2c(=O)n(CCOC)c(=O)[nH]c2c1	.	-9*	-2
COc1ccc(S(=O)(=O)N2CCCCCC2)cc1	10	1.8	0
CC(=O)N(Cc1ccc(F)cc1)C1=C(NCc2ccccc2)C(=O)c2ccccc2C1=O	-3	-4.3*	-6
CCOc1ccc(S(=O)(=O)N2CCc3ccccc3C2)cc1	-1	0.15	-2
CC(=O)N1c2ccccc2C2(O)N=C(C)SC12 (centres undefined)	.	.	-3
Cc1cccc(Nc2nnc(-c3ccc(C(=O)N4C[C@H]5C[C@H](C4)c4cccc(=O)n4C5)cc3)c3ccccc23)c1	26	1.8*	-3
Cc1cccc(OCC(=O)N/N=C/c2cc([N+](=O)[O-])ccc2N2CCOCC2)c1	.	.	-2
Cc1ccc(S(=O)(=O)N/N=C/c2cn(C)nc2C)cc1	.	-0.74	0
O=C(Nc1nc2ccc(SC(F)F)cc2s1)c1ccc(NS(=O)(=O)c2ccc(F)c(F)c2)cc1	.	.	-5
C=CCOC(=O)C1=C[C@@H](c2cn(C(C)=O)c3ccccc23)C[C@@H](OCc2ccc(CO)cc2)O1	.	1.5	.
COc1cccc(C(=O)NN/C(C)=C/C(=O)C(F)(F)C(F)(F)C(F)(F)F)c1	.	.	1
CCCCOC(=O)C1=C(C)Nc2ncnn2C1c1cc(OC)ccc1OC (centres undefined)	0	1.7	-4
COc1cccc(Nc2nc(-c3sc(NC(=O)c4ccco4)nc3C)cs2)c1	.	0.73	-2
COc1cccc(/C=N/NC(=O)C(=O)N2CCCC2)c1O	.	-0.84	5.4*
CCOc1cc(/C=C(/C#N)C(=O)Nc2ccc(O)cc2)cc(Br)c1O	.	-3.4*	-5
COc1cc(C2Nc3cccc4cccc(c34)N2)cc(OC)c1O	-22	1.7	6.5*
O=C1CCC(=O)N(O)CCCCCNC(=O)CCC(=O)N(O)CCCCNC(=O)CCC(=O)N(O)CCCCCN1	.	-0.86	.
SMILES	MRP reversal	hDAT+cocaine	MRP-1 activ
CCSc1nc2ccc(OC)cc2cc1C#N	15	-0.57	-3
Cc1cc(C)c(NC(=O)CSc2nnc(Cc3cccn3C)n2-c2ccc(F)cc2)c(C)c1	-17	1.2	-2
CC(=O)n1cc([C@H]2C=C(C(=O)N3CCOCC3)O[C@@H](OCCCCO)C2)c2ccccc21	.	0.17	.
COc1ccc(Cl)cc1NC(=O)CSc1nnc(CN2CCOCC2)n1-c1ccc(Cl)cc1	-19	2.3	-4
COc1cc(Br)cc(CN2CCN(C=O)CC2)c1O	2	-0.74	-3
O=c1c2ccc(Cl)cc2[nH]c(=S)n1CCC1=CCCCC1	.	.	2
O=C(Nc1cccc(Cl)c1)Nc1cc(S(=O)(=O)N2CCOCC2)ccc1N1CCCC1	.	.	-3
COc1ccccc1OCC(=O)Nc1sc2c(c1C(=O)NCC1CCCO1)CCC2 (centres undefined)	.	-0.51	-1
O=C1c2cccc(OCc3ccc(F)cc3)c2CCN1Cc1ccccc1	.	.	1
Cc1nnc(SCc2ccc3c(c2)OCO3)s1	8	0.41	0
Cc1ccc(C(=O)CSc2nnc(COc3cccc(C)c3)o2)cc1	92*	-1.4	-2
O=C(Nc1ccccc1OC(F)F)c1ccccc1	.	-1	1
COc1ccc(C(O)c2nc3ccccc3s2)cc1 (centres undefined)	-16	-1.9*	-1
C=CCN1c2ccccc2[C@]23C[C@@H](C(=O)OC)N(C(=O)NCCC)C2=NC(C(=O)OC)=C(C(=O)OC)[C@H]13	.	0.89	.
CSC(=NC1CCCCC1)NS(=O)(=O)c1ccccc1	3	-0.79	-1
CCOC(=O)CN1C(=O)C(Sc2nnc(-c3ccccc3OC)s2)CCc2ccccc21 (centres undefined)	10	.	.
